HIF-2a inh: HIF-2a reporter inhibitors, primary screen, luminescence, 786-0 RCC cells | 0.72% of 360,000 active | 786-0 RCC cells HIF-2a reporter, luciferase luminescence, overnight | inhibition, % at 18.8 µM | AID 624352, 2012;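 active = inhibition of the luminescence signal of 40% or more relative to plate controls, in a single-dose primary screen at 18.75 µM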
Peg3 prom inh: Peg3 promoter-driven luciferase inhibitors, primary screen, cell-based, HeLa, luciferase luminescence | HeLa PEG-Prom luciferase reporter, overnight | inhibition, % at 20 µM | 1.7% of 360,000 active | AID 588405, 2011;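 active = inhibition of at least 50% at 20 µM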
KKLEB cytotox: cytotoxicity in KKLEB CF airway cells, primary screen, cytotoxicity control for CF NF-kB inhibitor project, cell-based, uHTS, fluorescence assay plates. KKLEB CF airway cells viability, ATPlite luminescence, overnight; stronger effect = lower value; cells stimulated with P. aeruginosa culture filtrate. activity change (cytotoxicity), % at 5 µM. 0.36% of 360,000 active. AID 602141, 2011;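 active = corrected activity change at or below -50% at 5 µM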
Shn3 inh set2: reduction of Shn3 3'UTR firefly luciferase signal, primary screen, Schnurri-3 inhibitor project, cell-based, Clone20 osteoblasts, set 2. Clone20 osteoblast Shn3 3'UTR firefly luciferase, 24 h. inhibition, % at 12.5 µM. 0.52% of 360,000 active;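 active = mean inhibition of at least 75% with every replicate also reaching 75%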
CF NFkB block: inhibitors of PAF-induced NF-kB signaling, primary screen, cell-based, GFP fluorescence, uHTS. KKLEB NF-kB-GFP reporter, GFP fluorescence overnight. inhibition, % at 5 µM. 0.86% of 360,000 active;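 active = at least 50% inhibition at 5 µM, scaled per plate between neutral and stimulator controls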;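 note: PAF is a Pseudomonas aeruginosa culture filtrate used as stimulus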
TRPM1 prom inh: inhibitors of MITF-dependent TRPM1 promoter reporter, primary screen, cell-based, SK-MEL-5, single point, luciferase; SK-MEL-5 TRPM1 promoter luciferase, 24 h; inhibition, % at 12.5 µM; 0.83% of 330,000 active; AID 488899, 2010;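 active = mean inhibition across replicates of 60% or more, whatever share of single replicates reaches that level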
Mdm2 MdmX conf: retested Mdm2-MdmX interaction blockers, confirmation, cell-based, luminescence, single concentration, set 2; shares compounds with HIF-2a inh; SaOS-2 split-luciferase Mdm2/MdmX complementation; inhibition, % at 8 µM; 99% of 740 active; AID 504601, 2011;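 active = mean inhibition of the luminescence signal across two replicates at or above 26 percent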
Target sequence (O15151 whole entry, looked up): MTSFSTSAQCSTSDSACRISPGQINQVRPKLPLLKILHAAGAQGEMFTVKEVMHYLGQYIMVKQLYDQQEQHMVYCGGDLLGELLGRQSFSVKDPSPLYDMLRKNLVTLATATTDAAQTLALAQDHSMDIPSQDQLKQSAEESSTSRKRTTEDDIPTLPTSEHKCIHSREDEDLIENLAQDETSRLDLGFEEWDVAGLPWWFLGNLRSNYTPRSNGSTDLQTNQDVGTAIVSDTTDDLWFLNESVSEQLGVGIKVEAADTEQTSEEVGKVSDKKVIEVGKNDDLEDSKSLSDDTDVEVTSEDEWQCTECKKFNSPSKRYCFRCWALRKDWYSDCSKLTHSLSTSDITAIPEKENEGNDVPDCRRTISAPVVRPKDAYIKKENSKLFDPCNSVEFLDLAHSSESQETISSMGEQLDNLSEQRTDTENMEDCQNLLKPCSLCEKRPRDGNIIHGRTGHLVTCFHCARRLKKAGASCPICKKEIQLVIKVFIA
Target sequence (Q00987 whole entry, looked up): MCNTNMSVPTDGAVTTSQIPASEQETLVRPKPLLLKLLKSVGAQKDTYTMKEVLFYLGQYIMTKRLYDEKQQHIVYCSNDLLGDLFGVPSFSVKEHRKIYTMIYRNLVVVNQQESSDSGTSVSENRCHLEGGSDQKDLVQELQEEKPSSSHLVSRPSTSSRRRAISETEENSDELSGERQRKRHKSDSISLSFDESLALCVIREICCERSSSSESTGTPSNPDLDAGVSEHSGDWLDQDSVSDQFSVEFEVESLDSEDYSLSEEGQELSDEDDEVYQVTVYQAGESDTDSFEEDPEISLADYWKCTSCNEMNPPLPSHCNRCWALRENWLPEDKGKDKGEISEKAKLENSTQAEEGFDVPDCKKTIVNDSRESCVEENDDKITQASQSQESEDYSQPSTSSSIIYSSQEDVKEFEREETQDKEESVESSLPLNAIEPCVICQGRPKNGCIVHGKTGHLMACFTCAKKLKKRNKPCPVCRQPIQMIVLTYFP
HIF-2a conf: HIF-2a reporter inhibitor retest, confirmation, luminescence, 786-0 RCC cells; shares compounds with HIF-2a inh; HIF-2a luciferase reporter luminescence, overnight; inhibition, % at 18.8 µM; 56% of 1,800 active; AID 651580, 2012;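 active = mean inhibition across four replicates of at least 40 percent at the single tested concentration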
HIF-1a counter: HIF-1a luciferase reporter signal reduction – MiaPaCa-2 cells, single concentration, counter-screen for HIF-2a inhibitor project, confirmation; 72% of 1,800 active; shares compounds with HIF-2a inh; AID 651589, 2012; MiaPaCa-2 HIF-1a luciferase reporter, desferoxamine, overnight; inhibition, % at 18.8 µM;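 active = mean inhibition of the reporter signal across four replicates at the single tested dose of 50% or more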
Numbers stand for hits; 0 = inactive; ? = inconclusive; - = no result given. A selection: hits, their analogues and other compounds. The true share with any hit is near 2.8%.

SMILES	HIF-2a inh	Peg3 prom inh	KKLEB cytotox	Shn3 inh set2	CF NFkB block	TRPM1 prom inh	Mdm2 MdmX conf	HIF-2a conf	HIF-1a counter
C#CCN(C[C@@H]1[C@@H](OC(=O)NCC2CCCCC2)[C@@H](OC(=O)NCC2CCCCC2)Cn2c(=O)ccc(=O)n21)S(=O)(=O)c1ccc(C)cc1	97	106	-97	99	106	-	-	99	107
CCC(C)NC(=O)c1ccc2c(Cl)c3c(nc2c1)CCC3 (stereo not given)	0	0	0	0	0	0	-	-	-
O=C(Nc1ccc(C(F)(F)F)cc1)N1CCN(c2ccnc3cc(Cl)ccc23)CC1	45	0	0	-	0	0	-	0	76
COc1ccc(NC(=O)c2cc([N+](=O)[O-])ccc2O)cc1	71	83	0	0	0	84	-	86	102
CC(C)(C)NC(=O)COc1ccccc1C#N	0	0	0	0	0	0	-	-	-
COc1ccccc1-c1ncn(Cc2cccc(-c3ccccc3)c2)c1-c1cc(C)cc(C)c1	0	-	-	-	-	-	-	-	-
CCS(=O)(=O)c1ncc(Cl)c(C(=O)Nc2ccc(S(=O)(=O)N3CCCC(C)C3)cc2)n1 (stereo not given)	88.5	105.1	-108.9	97.5	96.6	104.0	103.2	98.5	105.9
O=C(O)C(F)=C1c2ccccc2-c2ccccc21	0	0	0	0	0	-	-	-	-
CCS(=O)(=O)c1ncc(Cl)c(C(=O)Nc2ccc(S(=O)(=O)N3CCC(C)CC3)cc2)n1	86	105	-105	99	98	97	103	99	103
Cc1ccc(C(=O)NC(C#N)=C(Cl)Cl)cc1	-	-	-	-	-	-	103	-	-
CSC(SC)=C(C#N)C(=O)c1ccccc1	90	99	-50	0	0	65	-	89	0
O=C(Nc1nc2ccccc2[nH]1)c1ccc(OC(F)F)cc1	0	0	0	0	0	0	-	-	-
CCSc1ncc(Cl)c(C(=O)Nc2ccc(S(=O)(=O)Nc3onc(C)c3C)cc2)n1	0	0	0	0	0	0	-	-	-
Cc1cc(C(C)(C)C)cc(C)c1COC(=O)c1cccnc1	0	0	0	0	0	0	-	-	-
Cc1ccc(S(=O)(=O)N2CCN(C(=O)COC(=O)CCOc3ccccc3C)CC2)c(C)c1	0	0	0	0	0	0	-	-	-
O=C1C=CC(=O)N1CCCCCCCCCCN1C(=O)C=CC1=O	71	102	0	93	74	91	-	61	80
CCOC(=O)c1c(C)nn(-c2ccc(NC(=O)/C=C/C(=O)O)cc2)c1C	74	0	0	-	0	0	-	48	0
COc1ccc(C(NC(=O)C2CCN(CCCOc3ccccc3)CC2)c2ccccn2)cc1 (stereo not given)	0	0	0	0	0	-	-	-	-
CC1(C)CC(=O)C2=C(C1)NC1=C(C(=O)c3ccccc31)C2c1ccc(O)cc1 (stereo not given)	44	0	0	0	0	0	-	0	0
O=C(Nc1ccc2c(c1)OCO2)c1ccccn1	0	0	0	0	0	0	-	-	-
O=C(O)c1c(NC(=O)N2CCOCC2)sc2c1CCCC2	54.9	0	0	0	0	0	-	0	0
CCOC(=O)C1CCN(C(=O)CCc2c(C)nc3cc(-c4ccccc4)nn3c2C)CC1	69	0	0	0	0	0	-	84	0
CN(C(=O)CSc1nnc(-c2ccccc2)o1)c1c(N)n(Cc2ccccc2)c(=O)[nH]c1=O	0	0	0	0	0	0	-	-	-
COC(=O)c1cc(S(=O)(=O)Nc2cccc(C)c2C)cn1C	0	0	0	0	0	0	-	-	-
COc1ccc(-n2nc(C#N)c(Cl)cc2=O)cc1	91	104	0	0	77	100	103	-	-
SMILES	HIF-2a inh	Peg3 prom inh	KKLEB cytotox	Shn3 inh set2	CF NFkB block	TRPM1 prom inh	Mdm2 MdmX conf	HIF-2a conf	HIF-1a counter
COc1cccc(C(=O)C(C#N)=C(SC)SC)c1	80	102	-58	0	66	82	-	91	0
CCCn1c(=N)n(CC(O)COc2ccc(C)cc2)c2ccccc21 (stereo not given)	0	0	0	0	0	0	-	-	-
CN(C)S(=O)(=O)c1cccc(C(=O)OCC(=O)c2c(N)n(C)c(=O)n(C)c2=O)c1	41	0	0	0	0	0	-	0	0
COc1ccc(-n2c(C)c([N+](=O)[O-])c3ccc(O)c(CN(C)C)c32)cc1	0	0	0	0	79	0	94	-	-
NC(=O)C1=C(c2ccccc2)c2ccccc2C1=O	51	0	0	0	0	0	-	0	0
CC(=O)Nc1ccc(NC(=O)c2sc3nc4n(c(=O)c3c2C)CCCCC4)cc1	80	0	0	0	0	0	-	90	90
CC(C)Cc1nc2oc3c(Cl)ncnc3c2c2c1CCCC2	75.1	113.1	0	0	0	0	-	45.1	99.6
COc1ccc(C(=O)O/N=C(\N)Cc2ccc(Cl)c(Cl)c2)cc1OC	87.9	104.2	0	0	0	0	-	0	0
N=c1n(CC(=O)c2ccc(Br)s2)c2ccccc2n1Cc1ccccc1	67	101	0	0	0	90	102	0	106
CC(/C=C1\SC(=O)N(CCCC(=O)O)C1=O)=C\c1ccccc1	91	80	0	?	0	85	-	99	101
O=C1C=CC(=O)N1c1ccc2c(c1)C(NC(=O)C(F)(F)F)c1ccccc1-2 (stereo not given)	46	102	0	0	0	86	-	0	0
CN(C)C(=O)NC1c2ccccc2-c2ccccc21	0	0	0	0	0	0	-	-	-
O=C(C1CCCCC1)N1C[C@H](O)[C@@H](n2cc(C3CC3)nn2)C[C@@H]1c1ccccc1	0	0	0	0	0	-	-	-	-
CCOc1ccccc1NC(=O)c1cc(-c2cc(OC)c(OC)c(OC)c2)nc2ccccc12	0	0	0	0	0	0	-	-	-
CCOC(=O)c1ccc(-c2ccc(N3C(c4ccsc4)=Cc4ccc(F)cc4C3c3c[nH]c4ccc(C#N)cc34)cc2)cc1F (stereo not given)	70.9	-	-	-	-	-	-	46.6	0
